21 compounds from PubChem BioAssay (NCI) can be followed below.

A short description of experiment [1]: NCI Yeast Anticancer Drug Screen. Data for the rad50 strain (AID 155).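 Further: 0% = growth of vehicle-only cultures of the same strain.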 The conditions noted are these: S. cerevisiae rad50 strain growth inhibition; at 50.0 µM; hits give high values. The essentials:
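Genetically altered yeast (DNA repair pathway); compound treatment; growth inhibition vs vehicle ctrl.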

Experiment [2] in a line: NCI Yeast Anticancer Drug Screen. Data for the mec2-1 strain (AID 157). The conditions noted are these: S. cerevisiae mec2-1 strain, at 50.0 µM, hits give high values. In short, it runs like this:
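Readout is yeast growth inhibition, normalised to vehicle-treated controls, in the mec2-1 strain exposed to compound.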

Experiment [3] in a line: NCI Yeast Anticancer Drug Screen. Data for the sgs1 mgt1 strain (AID 161).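 Further: 0% = growth of cultures given vehicle only.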 The conditions noted are these: S. cerevisiae sgs1 mgt1 strain, at 50.0 µM, hits give high values. The essentials:
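Compounds are added to genetically altered yeast, and growth is compared with cultures given vehicle alone to give percent inhibition.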

Experiment [4] can be described thus: NCI Yeast Anticancer Drug Screen. Data for the cln2 rad14 strain (AID 165).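 Further: 0% = growth equal to vehicle treated cultures.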 The note with it: S. cerevisiae cln2 rad14 strain, at 50.0 µM, hits give high values. In short, it runs like this:
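Relative to vehicle controls, growth inhibition of compound-treated cln2 rad14 yeast was recorded.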

Experiment [5] can be described thus: NCI Yeast Anticancer Drug Screen. Data for the bub3 strain (AID 167). The conditions noted are these: S. cerevisiae bub3 mutant strain, at 50.0 µM, hits give high values. In short, it runs like this:
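Yeast carrying a defined mutation is treated with each compound, and growth is compared with that of vehicle-exposed cells to give inhibition.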

Experiment [6] is described as follows: NCI Yeast Anticancer Drug Screen. Data for the mlh1 rad18 strain (AID 175). The conditions noted are these: S. cerevisiae mlh1 rad18 strain growth inhibition; at 50.0 µM; hits give high values. In short, it runs like this:
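Test agents were incubated with a yeast strain of defined genotype (DNA damage repair defect). Inhibition of growth was derived by comparison with vehicle-exposed cultures.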

Molecules are shown by their SMILES. About 79,000 compounds went through this panel and 15% of them were active in at least one assay; those are over-represented in the sample as a whole. Values without a mark were called inactive. The source made the active and inactive calls. No stated cut-off is given here; in the data, active means growth inhibition above about 70%; inactive means the rest. Where a SMILES comes first, the peptide text is derived from it. Bridges are numbered along the chain shown (N, C = ends). Roman numbers before positions name the chains, in order. [ ]: non-standard residue; d: D form. The star is where a group is joined. Quinoxaline2carbonyl = O=C(c1cnc2ccccc2n1)*; NMeV = CN[CH](C(=O)O)C(C)C; NMeC = CN[CH](CS)C(=O)O

On to `C1CCC(N2CSC3CCCCC32)CC1` (stereo unspecified), for which the growth inhibition in experiment [1] was -0.65%; in experiment [2] it was -12.2%; in experiment [3], 4.35%; in experiment [4], -18.2%; in experiment [5], 16.2%; in experiment [6] it was 5.6%.
On to `NNN1CCN(N)CC1`, for which the growth inhibition in experiment [1] was 11.1%; in experiment [2], -12.2%; in experiment [3], 6.35%; in experiment [4] it was -8.35%; in experiment [5], 17.1%; in experiment [6], 4.35%.
As for `CCC1C2Cc3ccc(O)cc3C1(CC)CCN2C` (stereo unspecified), the growth inhibition in experiment [1] was 10.6%; in experiment [2], -35.2%; in experiment [3] it was -42.5%; in experiment [4], -1.65%; in experiment [5] it was -77.2%; in experiment [6], -13.2%.
Consider `C1CN([PH+](N2CC2)N2CC2)CCO1.C1CN([PH+](N2CC2)N2CC2)CCO1.[Cl][Pt][Cl]`, for which the growth inhibition was 5.3% in experiment [1]; 26.6% in experiment [2]; 10% in experiment [3]; -8.85% in experiment [4]; -3.35% in experiment [5]; 22.7% in experiment [6].
Turning to `O=[N+]([O-])c1ccc2nc(-c3ccc(S(=O)(=O)F)cc3)cc(Cl)c2c1`, the growth inhibition in experiment [1] is -19.1%; in experiment [2] it was 16.9%; in experiment [3], 4.45%; in experiment [4], -12.4%; in experiment [5] it was 13.3%; in experiment [6], -9.9%.
`CC(Cl)CNC1CCCCC1` (stereo unspecified): the growth inhibition is 6% in experiment [1]; -3.5% in experiment [2]; -8.95% in experiment [3]; -10.6% in experiment [4]; -0.95% in experiment [5]; -0.9% in experiment [6].
Consider `S=C([S-])N1CCCCC1.S=C([S-])N1CCCCC1.[Zn]`, for which the growth inhibition was 79.5% (active) in experiment [1]; 73.3% (active) in experiment [2]; 96% (active) in experiment [3]; 22.9% in experiment [4]; -3% in experiment [5]; 65% in experiment [6].
For the compound `CN(C)Cc1c[nH]c2ccc(F)cc12`, the growth inhibition in experiment [1] is -27%; in experiment [2] it was -13.8%; in experiment [3], -15.2%; in experiment [4], 5.65%; in experiment [5] it was -11.8%; in experiment [6], -16.9%.
For `ClCCN(CCCl)c1ccc(/C=N\N=C\c2ccncc2)cc1`, the growth inhibition in experiment [1] is 4.35%; in experiment [2], -3.95%; in experiment [3] it was 6.15%; in experiment [4] it was -8.5%; in experiment [5], 0.95%; in experiment [6], -1.8%.
`CC(C)NCCc1c[nH]c2ccccc12`: the growth inhibition is 3% in experiment [1]; -7.15% in experiment [2]; 12.4% in experiment [3]; -60% in experiment [4]; 13.3% in experiment [5]; 1.65% in experiment [6].
For `O=C(CC(=O)C(F)(F)F)c1cccs1`, the growth inhibition in experiment [1] was -6.15%; in experiment [2], -11.6%; in experiment [3] it was 1.1%; in experiment [4], 12.3%; in experiment [5] it was 11.9%; in experiment [6], -13.1%.
Regarding `OCCNC1CCCCC1`, the growth inhibition is 5.15% in experiment [1]; -1.65% in experiment [2]; -13.8% in experiment [3]; -1.8% in experiment [4]; 3.55% in experiment [5]; -16.1% in experiment [6].
For `O=P(Oc1ccccc1)(Oc1ccccc1)Oc1c(Cl)c(Cl)c(O)c(Cl)c1Cl`, the growth inhibition in experiment [1] was 23.6%; in experiment [2], 10%; in experiment [3], 38.9%; in experiment [4], 19.1%; in experiment [5] it was -16.4%; in experiment [6] it was 2.35%.
For `CC1NC(=O)C(NC(=O)c2cnc3ccccc3n2)COC(=O)C(C(C)C)N(C)C(=O)C2CSSCC(C(=O)N(C)C(C(C)C)C(=O)OCC(NC(=O)c3cnc4ccccc4n3)C(=O)NC(C)C(=O)N2C)N(C)C1=O` (stereo unspecified) (I: Quinoxaline2carbonyl-SA[NMeC][NMeV] / II: Quinoxaline2carbonyl-SA[NMeC][NMeV]; ester I:1-II:C, I:C-II:1; disulfide I:3-II:3; configuration not given here), the growth inhibition was 87.3% (active) in experiment [1]; 90.5% (active) in experiment [2]; 90% (active) in experiment [3]; 86.7% (active) in experiment [4]; 88.2% (active) in experiment [5]; 89.7% (active) in experiment [6].
Consider `O=P(O)(NCCCl)NCCCl`, for which the growth inhibition in experiment [1] is -24.4%; in experiment [2] it was -17.9%; in experiment [3], -22.7%; in experiment [4], -5.6%; in experiment [5], -41.1%; in experiment [6], -39.5%.
Regarding `CCOC(=O)C1C(=O)NC2CCC(=O)CC21c1ccc2c(c1)OCO2` (stereo unspecified), the growth inhibition in experiment [1] is 10.7%; in experiment [2], -9.5%; in experiment [3], -1.8%; in experiment [4], -3.55%; in experiment [5], 23.9%; in experiment [6], 11.2%.
In the case of `CNC(=O)CCl`, the growth inhibition in experiment [1] was 5.65%; in experiment [2], 3.4%; in experiment [3], -0.45%; in experiment [4], -7.15%; in experiment [5], -0.75%; in experiment [6], 6.4%.
In the case of `C=CCP(c1ccccc1)c1ccccc1`, the growth inhibition in experiment [1] was -2%; in experiment [2], -3.75%; in experiment [3], -8.65%; in experiment [4], 8%; in experiment [5], 9.1%; in experiment [6], -13.5%.
As for `c1ccc2nc(-c3ccc4ccccc4n3)ccc2c1`, the growth inhibition in experiment [1] was -5.95%; in experiment [2], -7.45%; in experiment [3], -3.4%; in experiment [4], -49.4%; in experiment [5] it was -13.7%; in experiment [6], -12.2%.
For `c1cc(C2O[C@H]3CCCN3[C@@H]2c2ccncc2)ccn1` (stereo partly specified), the growth inhibition was -30.6% in experiment [1]; -17.9% in experiment [2]; 1.15% in experiment [3]; 2.85% in experiment [4]; -14.8% in experiment [5]; -25.4% in experiment [6].
Turning to `CC1=CC(=O)CCC12CCOC2=O` (stereo unspecified), the growth inhibition in experiment [1] was -54.1%; in experiment [2], -20.1%; in experiment [3], -21.3%; in experiment [4], -40.6%; in experiment [5], -13.2%; in experiment [6] it was -7.55%.
